Bioassay records deposited in PubChem BioAssay by The Scripps Research Institute Molecular Screening Center.
SRC3 TRFRET art: TR-FRET artefact, counter-screen to PPARgamma/SRC-3 agonist assay | PPARgamma/SRC-3 format; stronger effect = higher value | TR-FRET ratio at 8 µM | actives 0.39% (n = 99,000)
PPARg SRC-2 ag: promotes SRC-2 coactivator recruitment by human PPARgamma | P37231 | PPARgamma LBD-SRC-2 recruitment, biochemical | activation, % at 8 µM | actives 0.34% (n = 200,000) | AID 1032; in the data active = activation above about 22%
Target sequence (P37231 whole entry, looked up, the tested form may be a part): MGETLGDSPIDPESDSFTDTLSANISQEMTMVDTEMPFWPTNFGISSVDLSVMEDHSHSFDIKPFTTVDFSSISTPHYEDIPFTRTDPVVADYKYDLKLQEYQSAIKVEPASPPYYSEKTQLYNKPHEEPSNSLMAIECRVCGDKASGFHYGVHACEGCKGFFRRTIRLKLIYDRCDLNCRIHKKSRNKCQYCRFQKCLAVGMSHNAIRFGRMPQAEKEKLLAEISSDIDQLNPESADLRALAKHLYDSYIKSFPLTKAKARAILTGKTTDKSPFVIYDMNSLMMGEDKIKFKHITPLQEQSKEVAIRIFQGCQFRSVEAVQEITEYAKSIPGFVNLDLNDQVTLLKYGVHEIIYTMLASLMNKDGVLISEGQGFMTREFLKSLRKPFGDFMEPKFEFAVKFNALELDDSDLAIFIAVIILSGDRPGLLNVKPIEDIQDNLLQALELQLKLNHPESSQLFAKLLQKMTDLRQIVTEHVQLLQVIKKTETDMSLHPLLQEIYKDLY
TR-FRET SRC-2 ct: TR-FRET artefact, counter-screen to PPARgamma/SRC-2 agonist assay | stronger effect = higher value | TR-FRET ratio at 8 µM | actives 0.4% (n = 200,000) | AID 1049
SRC1 TRFRET art: counter-screen for PPARgamma SRC-1 recruitment agonists: TR-FRET artefact. TR-FRET detection artefact counter-screen, emission ratio; stronger effect = higher value. TR-FRET ratio at 8 µM. actives 0.34% (n = 99,000). AID 1051; in the data active = TR-FRET ratio above about 2300
PPARg SRC1 recr: promotes SRC-1 coactivator recruitment by human PPARgamma; activation, % at 8 µM; actives 0.41% (n = 200,000); PPARgamma-SRC-1 coactivator recruitment biochemical assay; P37231; in the data active = activation above about 19%
PPARg SRC3 recr: agonists of human PPARgamma SRC-3 coactivator recruitment; P37231; biochemical PPARgamma/SRC-3 coactivator recruitment assay; activation, % at 8 µM; actives 0.26% (n = 200,000); AID 731; in the data active = activation above about 23%
A number is an active result. This is a sample that favours compounds with a hit; in the whole collection about 0.9% have one here. Cut-off read from the data, not from the text of the source, unless noted: active = TR-FRET ratio above about 2000; inactive = the rest.

For CCn1c(=O)cc(OCC(=O)Nc2cccc(C)n2)c2ccccc21 the results were PPARg SRC-2 ag inactive, TR-FRET SRC-2 ct inactive, PPARg SRC1 recr inactive and PPARg SRC3 recr inactive.
`NS(=O)(=O)c1ccc(N/C=C\C(=O)c2ccc(F)cc2)cc1` gave SRC3 TRFRET art inactive, PPARg SRC-2 ag inactive, TR-FRET SRC-2 ct inactive, SRC1 TRFRET art inactive, PPARg SRC1 recr inactive and PPARg SRC3 recr inactive.
For CCOC(=O)c1ccc(NC2=CC(=O)CC(c3ccco3)C2)cc1 (stereo not drawn) the results were SRC3 TRFRET art inactive, PPARg SRC-2 ag inactive, TR-FRET SRC-2 ct 2006, SRC1 TRFRET art inactive, PPARg SRC1 recr inactive and PPARg SRC3 recr inactive.
Screening CCNc1nc(ON=C(C)C)nc(N(C)C)n1 returned SRC3 TRFRET art inactive, PPARg SRC-2 ag inactive, TR-FRET SRC-2 ct inactive, SRC1 TRFRET art inactive, PPARg SRC1 recr inactive and PPARg SRC3 recr inactive.
Screening Cn1c(=O)c(Oc2cc(Cl)cc(Cl)c2)nc2ccccc21 returned PPARg SRC-2 ag inactive, TR-FRET SRC-2 ct inactive, PPARg SRC1 recr 29 and PPARg SRC3 recr inactive.
For O=C(Nc1nc(-c2ccc(S(=O)(=O)N3CCOCC3)cc2)cs1)c1ccccc1 the results were PPARg SRC-2 ag inactive, TR-FRET SRC-2 ct 2397, PPARg SRC1 recr inactive and PPARg SRC3 recr inactive.
CCCCNC(=O)CSc1nc2ccccc2n1S(=O)(=O)c1ccc(Br)cc1 was read as SRC3 TRFRET art inactive, PPARg SRC-2 ag inactive, TR-FRET SRC-2 ct 1974, SRC1 TRFRET art inactive, PPARg SRC1 recr inactive and PPARg SRC3 recr inactive.
For COc1ccc(/C(O)=C2\C(=O)C(=O)N(c3cc(C)on3)C2c2ccc(OC)c(OC)c2)cc1OC (stereo not drawn) the results were PPARg SRC-2 ag inactive, TR-FRET SRC-2 ct inactive, PPARg SRC1 recr inactive and PPARg SRC3 recr inactive.
For CCOc1ccc(-c2nn(-c3ccccc3)cc2/C=C2\SC(=S)N(C3CCS(=O)(=O)C3)C2=O)cc1 (stereo not drawn) the results were PPARg SRC-2 ag inactive, TR-FRET SRC-2 ct inactive, PPARg SRC1 recr inactive and PPARg SRC3 recr inactive.
`CC(OC(=O)c1ccc2c(=O)n3c(nc2c1)CCCCC3)C(N)=O` (stereo not drawn) gave SRC3 TRFRET art inactive, PPARg SRC-2 ag inactive, TR-FRET SRC-2 ct inactive, SRC1 TRFRET art inactive, PPARg SRC1 recr inactive and PPARg SRC3 recr inactive.
Screening COc1ccccc1CNC(=O)CSc1nc(N)c(C#N)c(-c2cccs2)c1C#N returned PPARg SRC-2 ag inactive, TR-FRET SRC-2 ct inactive, PPARg SRC1 recr inactive and PPARg SRC3 recr 29.5.
`O=c1c(Cl)c(Cl)cnn1-c1ccccc1` gave SRC3 TRFRET art inactive, PPARg SRC-2 ag inactive, TR-FRET SRC-2 ct inactive, SRC1 TRFRET art inactive, PPARg SRC1 recr inactive and PPARg SRC3 recr inactive.
`N#Cc1cc(O)c(-n2nnc3ccccc32)cc1C#N` gave SRC3 TRFRET art inactive, PPARg SRC-2 ag 25.6, TR-FRET SRC-2 ct inactive, SRC1 TRFRET art inactive, PPARg SRC1 recr inactive and PPARg SRC3 recr inactive.
O=C(Nc1nc(-c2ccco2)c(-c2ccco2)s1)C1CCC1 was read as SRC3 TRFRET art inactive, PPARg SRC-2 ag inactive, TR-FRET SRC-2 ct inactive, SRC1 TRFRET art 2403, PPARg SRC1 recr inactive and PPARg SRC3 recr inactive.
Cc1ccc2cc3c(N)c4c(C)ccc(C)c4nc3nc2c1 was read as SRC3 TRFRET art inactive, PPARg SRC-2 ag inactive, TR-FRET SRC-2 ct inactive, SRC1 TRFRET art inactive, PPARg SRC1 recr inactive and PPARg SRC3 recr inactive.
`O=C(COc1ccc2ccccc2c1)NNC(=O)Cc1ccccc1` gave SRC3 TRFRET art inactive, PPARg SRC-2 ag inactive, TR-FRET SRC-2 ct inactive, SRC1 TRFRET art 2551, PPARg SRC1 recr 65.3 and PPARg SRC3 recr inactive.
Screening CC(C)CN1C(=O)/C(=C(/C#N)C(=O)NC2CCCCC2)c2ccccc21 returned SRC3 TRFRET art inactive, PPARg SRC-2 ag inactive, TR-FRET SRC-2 ct inactive, SRC1 TRFRET art inactive, PPARg SRC1 recr inactive and PPARg SRC3 recr inactive.
For CC(C)(C)NC(=O)C(c1cccs1)N(C(=O)c1csnn1)c1ccccc1F (stereo not drawn) the results were SRC3 TRFRET art inactive, PPARg SRC-2 ag inactive, TR-FRET SRC-2 ct inactive, SRC1 TRFRET art inactive, PPARg SRC1 recr inactive and PPARg SRC3 recr inactive.
Screening CC(/C=C1\N=C(SCc2ccccc2)SC1=O)=C\c1ccccc1 returned SRC3 TRFRET art inactive, PPARg SRC-2 ag inactive, TR-FRET SRC-2 ct inactive, SRC1 TRFRET art inactive, PPARg SRC1 recr inactive and PPARg SRC3 recr inactive.
`O=C(CSc1ncnc2c1nnn2-c1ccc(F)cc1)NCc1ccco1` gave PPARg SRC-2 ag 23, TR-FRET SRC-2 ct inactive, PPARg SRC1 recr inactive and PPARg SRC3 recr inactive.
`Cc1ccccc1N=Cc1cc2c(cc1O)OC(N)=C(C#N)C2c1ccccc1` (stereo not drawn) gave SRC3 TRFRET art inactive, PPARg SRC-2 ag inactive, TR-FRET SRC-2 ct inactive, SRC1 TRFRET art 2419, PPARg SRC1 recr inactive and PPARg SRC3 recr inactive.
Screening COc1cc(C)c(Cl)cc1S(=O)(=O)NC1CC(C)(C)NC(C)(C)C1 returned SRC3 TRFRET art inactive, PPARg SRC-2 ag inactive, TR-FRET SRC-2 ct inactive, SRC1 TRFRET art inactive, PPARg SRC1 recr inactive and PPARg SRC3 recr inactive.
Screening CN(C)c1ccnc(N(Cc2ccccc2)Cc2ccccc2)c1C#N returned PPARg SRC-2 ag inactive, TR-FRET SRC-2 ct inactive, PPARg SRC1 recr inactive and PPARg SRC3 recr inactive.
`O=C(CSc1ncnc2ccccc12)Nc1cc(S(=O)(=O)N2CCCCC2)ccc1Cl` gave SRC3 TRFRET art 2968, PPARg SRC-2 ag inactive, TR-FRET SRC-2 ct 2930, SRC1 TRFRET art inactive, PPARg SRC1 recr inactive and PPARg SRC3 recr inactive.
For CC(=O)Nc1c(O)nc(SCC(=O)Nc2cccc(C)c2)[nH]c1=O the results were PPARg SRC-2 ag inactive, TR-FRET SRC-2 ct inactive, PPARg SRC1 recr inactive and PPARg SRC3 recr inactive.
CCOC(=O)CS(=O)(=O)c1ccc(O)cc1 was read as SRC3 TRFRET art inactive, PPARg SRC-2 ag inactive, TR-FRET SRC-2 ct inactive, SRC1 TRFRET art inactive, PPARg SRC1 recr 21 and PPARg SRC3 recr inactive.
Screening Cc1ccccc1-n1c(-c2ccco2)n[nH]c1=S returned SRC3 TRFRET art inactive, PPARg SRC-2 ag 26.5, TR-FRET SRC-2 ct inactive, SRC1 TRFRET art inactive, PPARg SRC1 recr inactive and PPARg SRC3 recr inactive.
For COc1ccc(-c2nn(-c3ccccc3)cc2/C=C/C(=O)N2CCN(c3ccccn3)CC2)cc1 the results were SRC3 TRFRET art inactive, PPARg SRC-2 ag inactive, TR-FRET SRC-2 ct inactive, SRC1 TRFRET art inactive, PPARg SRC1 recr inactive and PPARg SRC3 recr inactive.
Screening COc1ccc2c(c1)[nH]c(=O)c1sc3ccccc3c12 returned PPARg SRC-2 ag inactive, TR-FRET SRC-2 ct inactive, PPARg SRC1 recr inactive and PPARg SRC3 recr inactive.
Screening O=C(CSc1nnc(-c2ccc(F)cc2)c2ccccc12)Nc1ccccc1 returned SRC3 TRFRET art 2080, PPARg SRC-2 ag inactive, TR-FRET SRC-2 ct inactive, SRC1 TRFRET art inactive, PPARg SRC1 recr inactive and PPARg SRC3 recr inactive.
`COc1ccc(N2C(=O)c3ccccc3NC2c2ccc(OC)c(COc3ccccn3)c2)cc1` (stereo not drawn) gave SRC3 TRFRET art inactive, PPARg SRC-2 ag inactive, TR-FRET SRC-2 ct inactive, SRC1 TRFRET art inactive, PPARg SRC1 recr inactive and PPARg SRC3 recr inactive.
Screening CC(=O)Nc1c(O)nc(SCC(=O)Nc2ccc(C(C)=O)cc2)[nH]c1=O returned PPARg SRC-2 ag inactive, TR-FRET SRC-2 ct inactive, PPARg SRC1 recr inactive and PPARg SRC3 recr 26.5.
Screening CCSC1=N/C(=C/c2ccsc2)C(=O)N1c1ccccc1 returned SRC3 TRFRET art inactive, PPARg SRC-2 ag inactive, TR-FRET SRC-2 ct inactive, SRC1 TRFRET art inactive, PPARg SRC1 recr inactive and PPARg SRC3 recr inactive.
